Assay results published in PubChem BioAssay AID1376 (SRMLSC, 2008).
“And” between values parts separate entries of the source, which are not always exact repeats. Identical values can stand only once. Out of some 220,000 compounds screened, about 530 (0.24%) were called active. Many of the other results were omitted from the sample, so actives are more common in it than they were. Measured potencies and affinities stand elsewhere. A number with no mark means an inactive call. Cut-off read from the data, not from the text of the source: active = inhibition above about 13%; inconclusive = no clear call, values can overlap the other calls; inactive = below that.

The molecules below were run against Bifunctional protein GlmU (Mycobacterium tuberculosis (strain ATCC 25618 / H37Rv)) (UniProt P9WMN3) (assay: inhibition of mycobacterial GlmU enzyme – biochemical, glucosamine-1-phosphate acetyltransferase (AID 1376;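 note: 0% = complete reaction with vehicle and 100% = reaction without substrate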)). Conditions: M. tuberculosis GlmU acetyltransferase enzyme assay; active compounds read high;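 tested at 30 µM in the primary screen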.
Sequence of Bifunctional protein GlmU (Mycobacterium tuberculosis (strain ATCC 25618 / H37Rv)) (P9WMN3 whole entry, looked up): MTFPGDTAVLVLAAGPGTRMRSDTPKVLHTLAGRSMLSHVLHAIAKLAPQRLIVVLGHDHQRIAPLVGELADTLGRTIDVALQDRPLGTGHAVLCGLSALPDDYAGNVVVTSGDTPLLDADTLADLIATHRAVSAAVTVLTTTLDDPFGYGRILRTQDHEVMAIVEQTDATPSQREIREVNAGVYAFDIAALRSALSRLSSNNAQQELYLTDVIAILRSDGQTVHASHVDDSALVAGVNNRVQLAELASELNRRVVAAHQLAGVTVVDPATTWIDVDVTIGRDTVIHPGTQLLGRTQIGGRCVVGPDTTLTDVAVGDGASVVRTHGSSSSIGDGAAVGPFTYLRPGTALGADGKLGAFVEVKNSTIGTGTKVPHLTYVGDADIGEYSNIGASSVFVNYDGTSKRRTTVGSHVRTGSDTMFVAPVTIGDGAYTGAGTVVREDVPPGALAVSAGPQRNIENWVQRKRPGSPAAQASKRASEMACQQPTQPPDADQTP
CCCCC(=O)Nc1ncc(Br)s1 was tested, and the inhibition was 0.1%. With CCP(=O)(c1ccccc1)C(C)(C)O (stereo not given) the inhibition was 4.81%. O=C(NC(=S)Nc1cc(S(=O)(=O)N2CCOCC2)ccc1N1CCOCC1)c1ccco1 showed an inhibition of 1.22%. CCO[C@@H]1OC(C(=O)Nc2ccccc2)=C[C@H](c2ccc(Br)cc2)[C@H]1CCCO was tested, and the inhibition was 1.98%. O=C(COC(=O)/C=C/c1ccccc1[N+](=O)[O-])NC1CCS(=O)(=O)C1 (stereo not given) showed an inhibition of 6.21%. Molecule CN1CCN(C(=S)NC(=O)c2ccc(C(C)(C)C)cc2)CC1 has an inhibition of 0.68%. Work on Cc1ccnc(SCc2cn3c(C)cc(C)nc3n2)n1 yielded an inhibition of -0.65%. O=c1cc(CSc2nnc3ccccn23)c2c(ccc3ccccc32)o1 gave an inhibition of 5.61%. C=CCN(CC=C)Cc1c(O)ccc2c1oc(=O)c1ccccc12 was tested, and the inhibition was -2.23%. With CCOC(=O)C1CCN(c2nc(N)c3c(N)nc(SCC(=O)O)cc3c2C#N)CC1 the inhibition was 14.2% (active). For COc1cccc(N=Nc2c(=O)[nH]n3c(=O)c4c([nH]c23)CCC4)c1, the inhibition was 5.17%. With CCOC(=O)c1nc2sc3c(c2c(=O)[nH]1)CCCC3 the inhibition was 4.84% and 1.97%. With CCc1c(C)sc(NC(=O)c2ccco2)c1C(=O)N1CCCCC1 the inhibition was 0.95%. Work on Cc1occc1C(=O)N/N=C/c1ccccc1[N+](=O)[O-] yielded an inhibition of -3.47%. C/C=C1/CN2[C@@H]3C4CO[C@@H]3c3c([nH]c5cc(OC)ccc35)[C@@H]2CC14 (stereo not given in full) gave an inhibition of 4.24%. Work on Cc1ccc(C)c2[nH]c(=O)c(CN(Cc3ccc4c(c3)OCO4)Cc3nnnn3Cc3ccco3)cc12 yielded an inhibition of 2.41%. Work on Oc1cccc(/C=N/N(Cc2ccccc2)c2ccccc2)c1 yielded an inhibition of -0.56%. CCOC(=O)c1nnn(-c2nc(OC)nc(N3CCCCC3)n2)c1-c1ccccc1 gave an inhibition of 1.53%. Work on CSc1ccccc1NC(=O)Nc1cccc(Cl)c1 yielded an inhibition of 1%. Work on O=C(Nc1cccc(O)c1)c1cc2nc(-c3ccccc3)cc(-c3ccccc3)n2n1 yielded an inhibition of 1.52%. COc1ccc2c(c1)CCc1c(C(=O)N3CCc4ccccc4C3)noc1-2 gave an inhibition of 5.33%. CCN(CC)C(=O)Cc1c(O)c2ccccc2[nH]c1=O was tested, and the inhibition was 1.17%. With C=CCn1c(O)c(C=Nc2c(C)n(C)n(-c3ccccc3)c2=O)c(=O)[nH]c1=O the inhibition was -2.53%. In the case of COc1ccc(C2C=C(c3ccc(Br)s3)Nc3ncnn32)cc1OC (stereo not given), the inhibition is reported as 14.2% (active). Cc1ccc(/C=C2\SC(=S)N(/N=C/c3cc([N+](=O)[O-])ccc3O)C2=O)o1 was tested, and the inhibition was 46.9% (active). For O=C(O)c1cccc(-n2cccc2/C=C2\NC(=O)N(Cc3ccc(F)cc3)C2=O)c1, the inhibition was 13.9% (active). CN(C)Cc1c(O)ccc2c3c(c(=O)oc12)CCCCC3 was tested, and the inhibition was 0.45%. O=C(O)c1ccccc1C(=O)Nc1cccc([N+](=O)[O-])c1 was tested, and the inhibition was 17.2% (active). Work on Cc1cc([N+](=O)[O-])nn1CCCC(=O)Nc1c(C)n(C)n(-c2ccccc2)c1=O yielded an inhibition of -7.37%. Work on CC(=O)c1ccc(N2CCN(C(=O)Nc3cccc(F)c3)CC2)cc1 yielded an inhibition of -1.45%. With Cc1ccc2c(c1C)NC(C(=O)O)C1CC=CC21 (stereo not given) the inhibition was 13.2% (active). With COc1ccc(-c2nc3scc(-c4ccccc4)n3n2)cc1 the inhibition was 5.16%. Cc1cc(C=O)c(C)n1-c1cccc(C(=O)O)c1 gave an inhibition of 6.93%. Molecule COc1ccccc1C(=O)O/N=C(\N)c1ccccn1 has an inhibition of 6.05%. CC(=O)NC(CCS(C)(=O)=O)C(=O)Nc1ccccc1 (stereo not given) showed an inhibition of 2.39%. O=C(NCc1ccc2c(c1)OCO2)C1CC(c2cccc(Br)c2)=NO1 (stereo not given) gave an inhibition of 5.45%. Work on CCn1c(C)nc2cc(C(=O)N/N=C/c3cccc(O)c3O)ccc21 yielded an inhibition of -2.26%. Work on COc1ccccc1NC1=C(Cl)C(=O)N(c2ccccc2)C1=O yielded an inhibition of 1.83%. In the case of CN(C)S(=O)(=O)c1ccc(C(=O)N2CCOCC2)cc1, the inhibition is reported as 9.61%. With O=C(NC(=S)NNC(=O)c1ccccc1F)c1cccnc1 the inhibition was 3.92%. In the case of Cc1ccc(C(=O)NC(=S)NNC(=O)CC#N)cc1, the inhibition is reported as -2.12%. Molecule COc1ccc(NC(=O)/C(Cl)=C(/Cl)S(=O)Cc2ccc(Cl)cc2)cn1 (stereo not given) has an inhibition of 11.8%. Cn1c(=O)[nH]c(=O)c2c1nc(SCCO)n2CC(O)COc1ccccc1 (stereo not given) showed an inhibition of 0.72%. CCOC(=O)c1ccc(NC2c3ccccc3C(=O)N2c2cccnc2)cc1 (stereo not given) gave an inhibition of 1.04%. For C=CCN1C(=O)/C(=C/c2ccc(OC(C)=O)c(OCC)c2[N+](=O)[O-])SC1=S, the inhibition was -0.95%. Molecule CC(C)N(Cc1ccccc1)C(=O)Cn1c(=O)cnc2ccccc21 has an inhibition of -0.29%. COc1ccc2c(c1)c(C(=O)CN1CCC3(CC1)OCCO3)c(C)n2Cc1ccccc1 was tested, and the inhibition was -7.53%. CCOC(=O)c1cnc2c(c(C)nn2C)c1Oc1ccccc1F gave an inhibition of 3.91%. For O=C1NC(=O)N(c2ccccc2)C(=O)/C1=C/c1ccoc1, the inhibition was -0.64%. Molecule Cc1ccccc1CN1C(=O)c2ccccc2Sc2ccc(C(=O)O)cc21 has an inhibition of -2.8%. COc1ccc(C(CNC(=O)COc2ccccc2-c2ccccc2)N2CCOCC2)cc1 (stereo not given) gave an inhibition of -8.37%. With Cc1ccc(N=CC2=C(O)CC(C)(C)CC2=O)nc1 the inhibition was 0.57%. O=C(CCCN1C(=O)/C(=C/c2ccco2)SC1=S)Nc1cccc(C(=O)O)c1 was tested, and the inhibition was 8.84%. Cn1nccc1NC(=O)c1nccnc1C(=O)O was tested, and the inhibition was -4.84%. Molecule COC(=O)c1ccccc1NC(=O)CSc1nnc(-c2cccnc2)n1C has an inhibition of 3.07%. Cn1nc(-c2ccccc2)c(CN2CCN(c3ncccn3)CC2)c1Cl showed an inhibition of -1.97%. With N#Cc1ccccc1CN1C(=O)S/C(=C/c2cccn2-c2cccc(C(=O)O)c2)C1=O the inhibition was 2.69%. In the case of CC1(C)CC(=O)C2=C(C1)NC(=O)CC2c1ccc(N(CCC#N)CCC#N)cc1 (stereo not given), the inhibition is reported as -4.28%. For CC(=O)Nc1ccc(NC(=O)COC(=O)[C@@H](NC(=O)c2ccc(F)cc2)C(C)C)cc1, the inhibition was -1.53%. COc1ccc(OCCCC(=O)Nc2cc([N+](=O)[O-])ccc2C)cc1 showed an inhibition of 0.05%. For Cc1cc(SCC(=O)N(C)CC(=O)Nc2ccc(F)cc2)nc2ccccc12, the inhibition was 13.3% (active). With COc1ccc(NC2=NC3(CCCCC3)N=C(N)N2)cc1 the inhibition was 26% (active). Work on COc1cc2c(cc1OC)C(SC)=NC1(CCCC1)C2 yielded an inhibition of 2.45%. With CCn1c(-c2csc(C(C)C)c2)n[nH]c1=S the inhibition was 14.3% (active). For CC(C)(C)c1csc(SCC(=O)Nc2ccc(Cl)cn2)n1, the inhibition was 5.51%.
